Measured values taken from PubChem BioAssay (NCATS).
Records with an inconclusive call do not appear. Active and inactive are the calls of the source. Calls come from the whole dose curve; as a rule, active = well fitted cell-killing curve with a large enough effect; inconclusive = small, poorly fitted or top-dose-only effect, or effect the other way; inactive = no such curve, though single readings can be large or run the other way.

Assays:
[1] = Quantitative High-Throughput drug screen in 47 multiple myeloma cell lines against the NCATS MIPE library collection: Delta47_JCRB cell viability assay (AID 1918925; note: potency is the fitted concentration of half-maximal effect; nearly all actives have a fitted effect of over 45% in size)
How it was run: (§1)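 Luminescent ATP measurement with CellTiter-Glo gives viability, scaled between DMSO-only wells (100%) and media-only wells (0%). Cells, 500 per well, faced library compounds for 48 hours at 37C.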

[2] = Quantitative High-Throughput drug screen in 47 multiple myeloma cell lines against the NCATS MIPE library collection: Karpas620_DSMZ cell viability assay (AID 1918959); note: nearly all actives have a fitted effect of over 30% in size
How it was run: (§2)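 Myeloma cell lines, 500 cells per well, exposed to MIPE 4.0 library compounds for 48 h at 37C, 5% CO2. Viability from ATP by CellTiter-Glo luminescence; normalised to DMSO (100%) and media-only (0%) wells.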

[3] = Quantitative High-Throughput drug screen in 47 multiple myeloma cell lines against the NCATS MIPE library collection: KHM11_PLB cell viability assay (AID 1918962); note: potency is the fitted concentration of half-maximal effect; nearly all actives have a fitted effect of over 35% in size
How it was run: as §2

[4] = Quantitative High-Throughput drug screen in 47 multiple myeloma cell lines against the NCATS MIPE library collection: EJM_DSMZ cell viability assay (AID 1918926; note: nearly all actives have a fitted effect of over 30% in size)
How it was run: as §1

[5] = Quantitative High-Throughput drug screen in 47 multiple myeloma cell lines against the NCATS MIPE library collection: AMO1_DSMZ cell viability assay (AID 1918927; note: potency is the fitted concentration of half-maximal effect; nearly all actives have a fitted effect of over 30% in size)
How it was run: as §1

[6] = Quantitative High-Throughput drug screen in 47 multiple myeloma cell lines against the NCATS MIPE library collection: ARP1_JJKsccF8 cell viability assay (AID 1918928; note: nearly all actives have a fitted effect of over 40% in size)
How it was run: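 Luminescence from CellTiter-Glo, taken after 5 min at room temperature, reports cellular ATP as viability. Cells (500 per well) had been treated 48 h at 37 °C with MIPE 4.0 compounds, scaled between DMSO and medium-only controls.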

[7] = Quantitative High-Throughput drug screen in 47 multiple myeloma cell lines against the NCATS MIPE library collection: Karpas417_ECACC cell viability assay (AID 1918961); conditions: Karpas417 myeloma viability, CellTiter-Glo ATP luminescence, 48 h; viability (% of DMSO): at 45.8 µM (top of the series)
How it was run: as §2

Compound	Potency [1]	Potency [2]	Potency [3]	Potency [4]	Potency [5]	Potency [6]	viability (% of DMSO) [7]
CC[C@H](CO)Nc1nc(NCc2ccccc2)c2ncn(C(C)C)c2n1	16.6 µM (active)	inactive	18.7 µM (active)	–	–	–	–
Nc1nc(-c2nn(Cc3ccccc3F)c3ncccc23)nc(N)c1N1CCOCC1	–	–	–	inactive	20.9 µM (active)	inactive	86.8% (active)
